This is a sample that favours compounds with a hit; in the whole collection about 6.1% have one here.
RORgamma inh – blocks mouse ROR gamma transcriptional activity. P51450. Drosophila S2 Gal4-RORgamma UAS-luciferase reporter, 20 h. Potency, µM (series often up to 53.6 µM), usual class: inhibitors. 5.4% of 310,000 active. AID 2551; further: nearly all actives have a fitted effect of over 60% in size
Target sequence (P51450 whole entry, looked up, the tested form may be a part): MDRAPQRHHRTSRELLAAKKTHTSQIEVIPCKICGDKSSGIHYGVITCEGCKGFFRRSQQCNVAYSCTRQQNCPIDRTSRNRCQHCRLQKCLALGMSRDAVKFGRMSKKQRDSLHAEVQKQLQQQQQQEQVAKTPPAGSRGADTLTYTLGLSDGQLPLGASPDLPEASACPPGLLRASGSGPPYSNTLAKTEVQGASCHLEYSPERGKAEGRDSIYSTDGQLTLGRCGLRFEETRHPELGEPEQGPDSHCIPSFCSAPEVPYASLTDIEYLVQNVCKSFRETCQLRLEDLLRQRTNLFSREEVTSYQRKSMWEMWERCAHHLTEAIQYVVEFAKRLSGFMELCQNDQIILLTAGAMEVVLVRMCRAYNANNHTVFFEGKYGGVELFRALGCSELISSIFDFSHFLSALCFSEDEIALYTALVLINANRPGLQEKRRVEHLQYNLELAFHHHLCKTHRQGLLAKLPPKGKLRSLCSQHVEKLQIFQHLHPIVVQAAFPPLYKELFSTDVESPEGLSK
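ROR gamma transcriptional activity was tracked as Gal4-UAS luciferase output in stably transfected Drosophila Schneider cells, with compound added 1 hr before 700 uM copper sulfate induction and a 20 hr ambient-temperature incubation.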
Gal4-VP16 FLuc – inhibits Gal4-VP16 luciferase reporter, ROR gamma counter-screen; Potency, µM (top dose mostly 53.6 µM), most hits filed as inhibitors; AID 2546; 3.5% of 310,000 active; Drosophila S2 Gal4-VP16 UAS-luciferase, luminescence, 20 h;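 further: Gal4-VP16 expression switched on by copper sulfate through the metallothionein promoter; nearly all actives have a fitted effect of over 50% in size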
S2 tox – viability counter-screen for ATXN expression inhibitors | 0.49% of 400,000 active | S2 cells (HEK-293 line with an ATXN2-luciferase reporter) viability, CellTiter-Fluor protease fluorescence, 24 h | AID 651635 | Potency, µM (series often up to 56.7 µM), hits mostly cytotoxic; further: nearly all actives have a fitted effect of over 40% in size
TGFb SMAD3 inh – inhibitors of TGF-b signaling; Potency, µM (series often up to 46.1 µM), actives largely listed as inhibitors; 1.2% of 410,000 active; HepG2 CAGA-GFP TGF-b/SMAD3 reporter, GFP fluorescence, 18 h; TGF-beta stimulated, 500 pg/mL final; AID 588855; further: nearly all actives have a fitted effect of over 65% in size
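Inhibition of TGF-beta-driven CAGA-GFP reporter expression in HEPG2 cells is measured by cellular GFP fluorescence after 18 h stimulation with 500 pg/mL recombinant TGF-beta in 1% FBS medium at 37 degrees C.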
HepG2 viability – counter-screen for TGF-b inhibitors: cytotoxicity in HepG2 cells | HepG2 CAGA-GFP viability, ATP luminescence, 18 h | Potency, µM (highest dose often 46.1 µM), most hits filed as cytotoxic | 0.76% of 410,000 active | AID 588856
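HepG2 CAGA-GFP cells (1000/well, DMEM with 1% FBS) received compound, then TGF-beta at 500 pg/mL final, and were incubated 18 hours at 37 degrees C. Viability was read by CellTiter-Glo luminescence. Media-only wells were set as complete cell-killing and DMSO as no toxicity.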
ATXN2 expr inh – inhibitors of ATXN2 expression | 0.72% of 360,000 active | Potency, µM (titrated, usually from 57 µM), actives largely listed as inhibitors | AID 1745845 | HEK-293 ATXN2-luciferase reporter, luminescence, 24 h; further: nearly all actives have a fitted effect of over 55% in size
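ATXN2-luciferase reporter cells (luciferase flanked by upstream and downstream ATXN2 gene portions) were treated 24 h at 37 °C with compounds at up to 57 uM. SteadyGlo luminescence gave expression; GF-AFC fluorescence gave viability.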
Hits are given with their value; 0 = inactive; ? = inconclusive; - = no result shown; ! = repeats disagree; [ ] = another dose, or the depositor's remark. The call rests on the fitted dose curve; in most records, active means well fitted curve in the direction sought with a large enough effect; inconclusive means small, poorly fitted or top-dose-only effect, or another doubt; inactive means no such curve, though single readings can be large; an effect the other way counts as inactive or inconclusive.

SMILES	RORgamma inh	Gal4-VP16 FLuc	S2 tox	TGFb SMAD3 inh	HepG2 viability	ATXN2 expr inh
O=C(Cl)CCCCCCCC(=O)Cl	0	0	-	-	-	-
CCN(CC)c1ccc(/C=N/NC(=S)NCc2ccco2)cc1	1.8µM	3.2µM	0	?	0	0
Cc1cc(-c2ccc(S(=O)(=O)Nc3ccc(Cl)cc3)cc2)on1	-	-	-	0	0	-
O=C(Nc1ccccc1Cl)Nc1ccccc1Cl	0	0	0	0	0	0
Cc1sc2cc3c(c(C(=O)c4ccccc4)[n+]2c1C)-c1cccc2cccc-3c12	?	11µM	?	?	0	11µM
CCC(=O)NC(=S)Nc1ccccc1F	13µM	?	0	0	0	0
CCOc1ccc(/C=C/C(=O)c2cc(Br)ccc(=O)c2O)cc1	?	22.4µM	-	7.94µM	0	0
Cc1c(NC(=O)C(C)(C)Oc2ccc(Cl)cc2)cccc1-c1nc2ccccc2o1	-	-	0	0	0	0
S=C(Nc1ccccc1)Nc1nc2ccccc2n1CCOc1ccc(Br)cc1	1.8µM	2.2µM	0	0	0	0
CCC(=O)NC(=S)Nc1ccc(NC(=S)NC(=O)c2ccccc2)cc1	3.2µM	?	?	0	0	-
O=C(NNC(=S)Nc1ccccc1)c1cc(Br)ccc1Cl	0.794µM	0	0	14.1µM	0	0
Cc1ccc(-c2n[nH]c(=S)n2/N=C/c2c(C)nn(-c3ccccc3)c2C)cc1	6.3µM	?	0	0	0	0
CN(C)NC(=S)Nc1cccc(C(F)(F)F)c1	1µM	5.6µM	0	0	0	0
COc1ccc(-n2cc(CN3CCCC3)c(-c3cccc(F)c3)n2)cc1	0	0	0	0	0	0
CC1=CC(=C(C#N)c2nc3ccccc3s2)C=C(C)N1c1ccc(F)cc1	?	0	0	?	0	0
OCCNCc1ccc(OCc2ccc(Cl)cc2Cl)cc1	13µM	0[10 µM]	?	?	22µM	?
COC(=O)c1ccccc1NC(=O)c1cnn2c1NC(=C1CC1)C=C2C(F)F	-	-	-	0	0	-
COc1ccc(C(=O)/C=C/c2ccc(O)cc2)cc1	0.32µM	2µM	0	0	0	0
Oc1ccc(-c2csc(Nc3ccccn3)n2)c(O)c1	11.2µM	?	0	?	0	-
COc1ccc(NC(=O)/C(Cl)=C(/Cl)S(=O)Cc2ccccc2Cl)cn1 (stereo not given)	1µM	4.47µM	0.597µM	3.55µM	11.2µM	0.844µM
CC(=O)Nc1ccc(S(=O)(=O)Nc2cccc3cccnc23)cc1	10µM	?	-	0	0	0
CC12CC3CC(C)(C1)CC(C(=O)Nc1nncs1)(C3)C2	?	18µM	0	0	0	0
O=C(CN1CCCc2ccccc21)N/N=C/c1c(O)ccc2ccccc12	1.3µM	0.79µM	?	0	0	?
Cc1cccnc1N(C(=O)Nc1ccccc1)C1=NCC(C)(C)S1	10µM	?	0	0	0	0
Cc1ccc(-c2nc3ccccc3o2)cc1NC(=S)NC(=O)/C=C/c1ccco1	2µM	?	0	0	0	0
SMILES	RORgamma inh	Gal4-VP16 FLuc	S2 tox	TGFb SMAD3 inh	HepG2 viability	ATXN2 expr inh
CCO[C@@H]1O[C@H](C(COCc2ccccc2)OCc2ccccc2)[C@H](OCc2ccccc2)[C@H]1O (stereo not given in full)	-	-	0	-	-	0
Cc1ccc(CNc2ncnc3c2nnn3C)cc1	-	-	-	0	0	-
COc1ccc(/C=N/Nc2nccnc2Cl)cc1	?	?	0	0	7.94µM	0
COc1ccccc1-c1nnc(Sc2nc([N+](=O)[O-])nn2C)o1	?	?	-	0	0	10µM
Cc1ccc(C(C)C)c(OCC(=O)Nc2ccc(S(=O)(=O)Nc3onc(C)c3C)cc2)c1	-	-	0	0	0	0
CCC(CC)c1nnc(NC(=O)Oc2ccccc2)s1	0	0	0	0	0	0
CCOC(=O)c1ccc(NC(=O)Cn2ncc3c(C)n(Cc4ccccc4F)c(C)c3c2=O)cc1	-	-	-	0	0	-
CCC1CCCCN1S(=O)(=O)c1cc2c3c(c1)CC(=O)N3CCC2 (stereo not given)	-	-	-	0	0	-
CCN(CC)C(=O)[C@H]1CC(CC(=O)NCCN2CCOCC2)C(=O)N2CCc3c([nH]c4ccc(OC)cc34)[C@]12C (stereo not given in full)	-	-	0	0	0	0
CCOc1ccc(N)c(SSc2cc(OCC)ccc2N)c1	7.9µM	6.3µM	1µM	6.3µM	10µM	-
O=C(NCC1Cc2cccc(-c3cnccn3)c2O1)C1COc2ccccc2O1 (stereo not given)	-	-	0	-	-	-
CCSc1cc(C2C(C#N)=C(N)OC(C)=C2C(=O)OC)c(C)o1 (stereo not given)	13µM	0	0	0	0	0
COc1cccc2cc(C(C)N(CCCN3CCOCC3)C(=S)Nc3cccc(C)c3C)oc12 (stereo not given)	11µM	0[10 µM]	0	0	0	0
CCOC(=O)c1sc(NC(=O)c2cccc(S(=O)(=O)N3CCc4ccccc43)c2)c(C#N)c1C	?	5.62µM	0	?	0	?
Cn1c(CSCCOc2ccccc2)n[nH]c1=S	1µM	?	0	0	0	0
S=c1[nH]c2ccc(Cl)cc2[nH]1	0	0	0	0	0	0
Cc1cc(/C=C2/NC(=O)NC2=O)c(C)n1-c1sc2c(c1C#N)CCCC2	11µM	0	0	0	0	0
C=CCNC(=S)NNC(=O)COc1ccc(Br)cc1	5.01µM	3.55µM	0	0	0	0
O=C(NCCc1ccccc1)C1CCC(=O)N(Cc2ccc(Cl)cc2)C1 (stereo not given)	0	0	0	?	0	0
CCOc1ccc(NC(=S)NC(=O)c2c(Cl)c(C)nn2C)c([N+](=O)[O-])c1	10µM	?	?	0	0	0
Cc1cccc(C)c1NC(=S)N1CCOCC1	0	0	0	0	0	0
Cc1ccc(-c2cn3c(=O)cc(C)[nH]c3n2)cc1	7.9µM	7.9µM	0	0	0	0
Cc1ccc(-c2nn(-c3ccccc3)cc2/C=N/NC(=O)c2ccncc2)o1	2.8µM	11µM	0	0	0	0
CCOC(=O)N/N=C\c1cccc(OC)c1OC/C=C/c1ccccc1	0	0	0	0	0	0
COc1ccc(C)c2sc(N(Cc3cccnc3)C(=O)CCc3ccccc3)nc12	-	-	-	0	0	-
Cc1ccc(/C=N/NC(=O)c2nnn(-c3nonc3N)c2-c2cccs2)cc1	0	0	?	0	0	-
COc1ccc(-c2csc(NC(CO)c3nc4ccccc4n3Cc3ccc(C)cc3)n2)cc1 (stereo not given)	-	-	?	?	0	0
CS(=O)(=O)c1nc(-c2ccco2)cc(C(F)(F)F)n1	2.5µM	2.8µM	-	-	-	-

Source: PubChem
